Inconclusive results are not listed. Calls of active or inactive are those of the source. The calls were made as follows, unless noted: active = hit-call score of the fitted dose curve at least 0.9, where 1 is the maximum; inactive = score below 0.9.
Experiments:
[1] = CCTE_Harrill_HTTr_Viability_MCF7: CCTE's 6-hour Cell Viability Assessment for the High-Throughput Transcriptomics (HTTr) Platform, in MCF-7 cells cultured in DMEM + 10% fetal bovine serum, Harrill Lab (AID 2284010)
Outline: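 Propidium iodide exclusion, imaged by high-content analysis, gauged viability after a six-hour exposure across eight concentrations. Cells were MCF-7 grown in DMEM with 10% fetal bovine serum; fits run in both directions against DMSO.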

[2] = CCTE_Harrill_HTTr_Apoptosis_MCF7: CCTE's 6-hour Apoptosis Assessment for the High-Throughput Transcriptomics (HTTr) Platform, in MCF-7 cells cultured in DMEM + 10% fetal bovine serum, Harrill Lab (AID 2284011)
Outline: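 High-content imaging of CellEvent Caspase 3/7 Green signal follows a six-hour exposure, with eight concentrations per chemical. MCF-7 cells grown in DMEM plus 10% fetal bovine serum; activity fitted in both directions against DMSO.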

[3] = CCTE_Harrill_HTTr_CellCount_MCF7: CCTE's Cell Proliferation Assessment for the High-Throughput Transcriptomics (HTTr) Platform, Harrill Lab (AID 2284012; active = hit-call score of the fitted dose curve at least 0.9, where 1 is the maximum;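 also: cells exposed to compound for six hours; intended direction is loss of nuclei count meaning fewer cells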)
Outline: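 Cell count from high-content imaging of Hoechst-labeled nuclei serves as viability/growth readout. Chemicals were applied to MCF-7 cells in eight concentrations for six hours, with fitting in both directions relative to DMSO.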

[4] = CCTE_Shafer_MEA_acute_spike_number: CCTE's Neural Acute Assay for Total Number of Spikes, Shafer Lab (AID 2284008)
Outline: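 Total spike count from 40 min recordings before and during compound exposure (0.03-40 uM), given as per-well percent change. Cortical cultures from rat, DIV 13 or 15, 37 C; adaptive detection threshold 8x rms noise.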

[5] = CCTE_Shafer_MEA_acute_firing_rate_mean: CCTE's Neural Acute Assay for Mean Firing Rate, Shafer Lab (AID 2284009);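 also: analyzed for loss of signal so actives lower firing rate relative to DMSO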
Outline: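 Spontaneous spiking of primary rat cortical networks, DIV 13/15, 37 C. Compound 0.03-40 uM, n ≥3 wells; 40 min baseline vs 40 min treated. Endpoint fitted in loss-of-signal direction against DMSO.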

[6] = CCTE_Shafer_MEA_acute_burst_number: CCTE's Neural Acute Assay for Single-Electrode Bursts, Shafer Lab (AID 2284013)
Outline: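 Burst totals were derived with adaptive spike detection (8x rms threshold) on filtered signals from rat cortical cultures; change relative to pre-treatment baseline after 40-min compound exposure (0.03-40 uM) was fitted in the negative direction against DMSO.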

[7] = CCTE_Shafer_MEA_acute_burst_duration_mean: CCTE's Neural Acute Assay for Mean Burst Duration, Shafer Lab (AID 2284014);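 also: hits are decreases in mean burst duration relative to DMSO controls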
Outline: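 Acute exposure of mature rat cortical networks (DIV 13 or 15) grown on microelectrode arrays to 0.03-40 uM compound. Mean burst duration compared with the 40-min pre-dose baseline over a 40-min post-dose recording at 37 C.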

[8] = CCTE_Shafer_MEA_acute_per_burst_spike_number_mean: CCTE's Neural Acute Assay for Average Number of Spikes Per Burst, Shafer Lab (AID 2284015);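 also: hits are decreases in mean spikes per burst versus baseline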
Outline: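 Rat primary cortical neurons on 48-well MEAs (DIV 13 or 15) were treated with 0.03-40 uM compound at 37 C. Mean spikes per burst over 40 min were recorded before and after exposure and expressed as percent change from baseline, relative to DMSO.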

[9] = CCTE_Shafer_MEA_acute_burst_percentage_mean: CCTE's Neural Acute Assay for Percentage of Spikes in a Burst, Shafer Lab (AID 2284017)
Outline: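 Primary rat cortical neurons on 48-well MEA plates, treated on DIV 13 or 15 at 0.03-40 uM. Spikes detected at 8x rms noise at 37C; percent change from 40-min baseline to 40-min post-dose recording, fitted versus DMSO.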

[10] = CCTE_Shafer_MEA_acute_per_network_burst_spike_number_mean: CCTE's Neural Acute Assay for Average Number of Spikes in a Network Burst, Shafer Lab (AID 2284019)
Outline: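 Acute exposure of rat primary cortical networks (DIV 13/15) on MEAs; adaptive spike detection at 8x rms noise, 37 C. Percent change in spikes per network burst after 40 min with compound (0.03-40 uM), negative direction vs DMSO.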

[11] = CCTE_Shafer_MEA_acute_per_network_burst_spike_number_std: CCTE's Neural Acute Assay for Standard Deviation of Number of Spikes in a Network Burst, Shafer Lab (AID 2284020);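 also: fitted for decrease in spike-number SD versus DMSO so actives lower it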
Outline: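 Acute MEA exposure, rat cortical neurons, 0.03-40 uM. Per-well % change versus own baseline; DMSO as negative control.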

[12] = CCTE_Shafer_MEA_acute_per_network_burst_electrodes_number_mean: CCTE's Neural Acute Assay for Mean Number of Electrodes in a Network Burst, Shafer Lab (AID 2284021);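 also: curves fitted for decreases only so hits reduce electrodes per burst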
Outline: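 Percent change from baseline was computed as mean electrode count per network burst, comparing 40 min recordings before and during compound (0.03-40 uM) exposure. Cultures were rat cortical neurons at DIV 13 or 15, recorded on MEAs at 37 C with an adaptive 8x rms threshold.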

[13] = CCTE_Shafer_MEA_acute_network_burst_percentage: CCTE's Neural Acute Assay for Percentage of Network Bursts, Shafer Lab (AID 2284022);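 also: curves fitted for loss so actives lower network burst percentage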
Outline: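 Network burst percentage (spikes in network bursts divided by total spikes) recorded at 37 C over 40 min baseline and 40 min after compound, 0.03-40 uM, in rat cortical cultures at DIV 13 or 15. Analysed as percent change from baseline versus DMSO.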

[14] = CCTE_Shafer_MEA_acute_cross_correlation_HWHM: CCTE's Neural Acute Assay for Cross Correlation at Half Width at Half Maximum, Shafer Lab (AID 2284026);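 also: spontaneous network firing of rat primary cortical neurons on multiwell microelectrode arrays; percent change per well from pre-dose baseline in spike cross-correlogram half width; hits are a decrease in cross-correlogram half width relative to DMSO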
Outline: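 Per-well percent change in cross-correlogram half width at half maximum, derived from 40-min recordings before and after compound (0.03-40 uM) at 37 C. Cultures were rat cortical neurons, DIV 13 or 15, with adaptive spike detection at 8x rms.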

[15] = CCTE_Shafer_MEA_acute_synchrony_index: CCTE's Neural Acute Assay for Synchrony, Shafer Lab (AID 2284027);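 also: network synchrony index of spontaneous spiking in primary rat cortical neurons on MEAs; fitted for loss of signal so actives lower synchrony relative to DMSO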
Outline: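 The synchrony index is taken as percent change per well between a 40 min baseline and a 40 min recording with compound (0.03–40 uM), at 37C. Rat cortical cultures on multiwell MEAs at DIV 13 or 15, spike threshold 8× rms noise.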

[16] = CCTE_Shafer_MEA_acute_interburst_interval_mean: CCTE's Neural Acute Assay for Mean Interburst Interval, Shafer Lab (AID 2284016);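 also: percent change of mean interburst interval versus each well's own pre-dose baseline; curves fitted for decrease in interburst interval relative to DMSO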
Outline: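 Rat primary cortical neurons on 48-well MEAs at DIV 13 or 15 were exposed acutely to 0.03-40 uM. Spikes detected at 8x rms noise, 37 C. Mean interburst interval from 40 min recordings expressed as percent change from 40 min pre-treatment baseline.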

Measured: outcome

COC(=O)c1ccccc1O
inactive: [1] | [2] | [3]

CCCCCCCCCCCCc1ccccc1
inactive: [4] | [5] | [1] | [2] | [6] | [7] | [8] | [9] | [10] | [11] | [12] | [13] | [14] | [15]

CN(C)c1ccc(Cc2ccc(N(C)C)cc2)cc1
inactive: [1] | [2]

CC[C@H](C)C(=O)O[C@H]1C[C@@H](C)C=C2C=C[C@H](C)[C@H](CC[C@@H]3C[C@@H](O)CC(=O)O3)[C@H]21
inactive: [1] | [2]

CCOC(=O)CC(CC(=O)OCC)(OC(C)=O)C(=O)OCC
inactive: [1] | [2]

CCOCCOCCOCCO
inactive: [1] | [2] | [3]

COCCOCCOCCOC
inactive: [1] | [2] | [3]

O=C(O)CCN(C1(C(=O)NO)CCCC1)S(=O)(=O)c1ccc(Oc2ccc(F)cc2)cc1
inactive: [4] | [5] | [1] | [2] | [3] | [6] | [7] | [8] | [16] | [9] | [10] | [11] | [12] | [13] | [14] | [15]

Oc1ccc2c(c1)-c1ccccc1C2
inactive: [1] | [2]

CCCCCCCCO
inactive: [1] | [2]

On1ccccc1=S
inactive: [4] | [5] | [1] | [2] | [3] | [6] | [7] | [8] | [16] | [9] | [10] | [11] | [12] | [13] | [14] | [15]

O=C(NS(=O)(=O)/C=C/c1ccccc1)c1ccc(F)cc1Cl
inactive: [1] | [2]

O=C1CCCCCN1
inactive: [1] | [2]

CCC(C)(C)C(=O)O[C@H]1C[C@@H](C)C=C2C=C[C@H](C)[C@H](CC[C@@H]3C[C@@H](O)CC(=O)O3)[C@H]21
inactive: [4] | [5] | [6] | [7] | [8] | [16] | [9] | [10] | [11] | [12] | [13] | [14] | [15]

O=c1n(CC2CO2)c(=O)n(CC2CO2)c(=O)n1CC1CO1 (stereo unspecified)
inactive: [1] | [2]

C[C@](N)(Cc1ccc(O)c(O)c1)C(=O)O
inactive: [1] | [2]

CC(=O)OC[C@H]1O[C@@](COC(C)=O)(O[C@H]2O[C@H](COC(C)=O)[C@@H](OC(C)=O)[C@H](OC(C)=O)[C@H]2OC(C)=O)[C@@H](OC(C)=O)[C@@H]1OC(C)=O
inactive: [1] | [2]

CC(=O)OCCC(C)C
inactive: [1] | [2]

Cc1ccc(C)c(O)c1
inactive: [1] | [2]

CCCCC(CC)COC(=O)c1ccc(C(=O)OCC(CC)CCCC)cc1 (stereo unspecified)
inactive: [1] | [2]

O=C(O)CC(O)C(=O)O (stereo unspecified)
inactive: [1] | [2]
